Sampled rows, rich in hits. Any-hit rate of the full collection: about 1.5%.
MCL1 BIM primary = disrupts human MCL1 binding to BIM-BH3 peptide; Q07820; inhibition, % at 10.9 µM; hit rate 0.68% among 320,000; AID 2057; GST-MCL1 / FITC-Bim-BH3 fluorescence polarization;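 active = inhibition above the mean inhibition of all tested compounds plus 3 SD, set per campaign, cut at about 40% in these data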;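 note: 0% = DMSO wells and 100% = unlabeled Bim-BH3 peptide control; higher means more loss of mP so more displacement of Bim peptide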
eLon inh = inhibitors of E. coli Lon protease; P0A9M0; purified E. coli Lon protease, fluorescence polarization; inhibition, % at 7.94 µM; hit rate 0.42% among 360,000; in the data active = inhibition above about 13%, passing the limit was not always enough;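 note: 0% = enzyme with probe and DMSO and 100% = no enzyme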
BCLXL inh = inhibitors of human Bcl-xL. Q07817. GST-Bcl-xL / FITC-Bim BH3 peptide fluorescence polarization. inhibition, % at 10.9 µM. hit rate 0.7% among 320,000. AID 2129;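 active = inhibition above the mean of all tested compounds plus 3 SD, cutoff set per campaign, cut at about 30% in these data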;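 note: 0% = DMSO wells and 100% = unlabeled Bim-BH3 peptide competitor; inhibitors lower millipolarization by displacing the labeled peptide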
EBV gp42 block = EBV gp42 inhibition; Fluorescence polarization binding assay, mP read-out; inhibition, % (tested at 21.74 µM); hit rate 0.42% among 220,000; in the data active = inhibition above about 50%
Target sequence (Q1HVG2 whole entry, looked up): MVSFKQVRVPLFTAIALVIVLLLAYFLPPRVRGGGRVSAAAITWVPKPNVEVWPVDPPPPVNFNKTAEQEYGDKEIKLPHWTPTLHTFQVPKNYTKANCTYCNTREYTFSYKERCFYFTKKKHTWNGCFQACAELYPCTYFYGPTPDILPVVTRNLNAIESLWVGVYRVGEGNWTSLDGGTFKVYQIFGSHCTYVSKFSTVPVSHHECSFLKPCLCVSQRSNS
GLD-1 TGE inh = GLD-1-TGE RNA interaction inhibition (C. elegans); Q17339; purified GLD-1 + fluorescein TGE RNA, fluorescence polarization; inhibition, % at 5.96 µM; hit rate 0.44% among 320,000;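 active = percent inhibition above a per-plate cutoff, the plate mean of test compounds plus 3 SD, cut at about 30% in these data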;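 note: 0% = DMSO wells with GLD-1 and probe and 100% = wells lacking GLD-1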
MEX-5 binding = C. elegans MEX-5 TCR-2 RNA binding activity | Q9XUB2 | MEX-5/FITC-TCR2 RNA binding, fluorescence polarization; stronger effect = lower value | activity score (negative = inhibition of binding), % at 10 µM | hit rate 0.38% among 300,000;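 active = inhibition past about -25% in most replicates, and total fluorescence under double the plate's negative control median, limit read from the data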;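 note: 0% = DMSO and -100% = 5 µM competing unlabeled TCR2 RNA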
An asterisk follows results filed as active; i = inactive; ? = inconclusive; · = no result given.

SMILES	MCL1 BIM primary	eLon inh	BCLXL inh	EBV gp42 block	GLD-1 TGE inh	MEX-5 binding
CCCCCCOC(=O)C(C#N)c1nc2ccccc2nc1N1CCOCC1 (stereo not given)	5	-12	1	99*	-4	-8
COc1cc(SC)ccc1C(=O)N(C)CC(=O)Nc1cccc2ccccc12	1	-1	4	·	6	·
CCCCn1nc(-c2ccccc2)c2nc3ccccc3nc21	20	·	24	154*	9	?
COc1ccc(-c2noc(N3CCC(C(=O)NCc4ccc(Cl)cc4)CC3)n2)cc1	8	-6	3	·	5	1
O=C(COc1ccccc1Cl)c1ccc[nH]1	34	3	10	57*	3	0
Oc1c(Cl)cc(Cl)cc1Sc1cc(Cl)cc(Cl)c1O	53*	·	20	46	-2	-4
Cc1cc(NC(=O)c2cc(-c3ccccc3)on2)no1	-6	-6	-1	-18	5	-1
CCc1ccc(OCc2nnc(SCCN3CCOCC3)n2CC)cc1	-1	-7	1	-20	9	-3
CCc1[nH]nc2c1C1(CCN(C(=O)c3ccccc3)CC1)C(C#N)=C(N)O2	-1	-1	2	-19	-4	-2
COc1ccc(-c2[nH]ncc2CNC(C)CCn2cccn2)c(F)c1 (stereo not given)	5	6	4	-13	-3	1
COc1ccc2nc(NC(=O)CCNS(=O)(=O)c3ccc4c(c3)oc(=O)n4C)sc2c1	-5	7	0	-12	6	3
CN1C(=CC=C2C=C(I)C(=O)C(I)=C2)C(C)(C)c2ccccc21	·	0	·	-35	·	·
Oc1[nH]c2ccccc2c1N=Nc1ccccc1Cl	·	-6	·	·	·	·
C=CCOC(=O)C1=C(C)Nc2ncnn2C1c1cc(Br)ccc1F (stereo not given)	6	-1	6	-19	1	2
CC(=O)C1(C)OC(N)=C(C#N)C(c2ccccc2)C1(C#N)C#N (stereo not given)	37	-9	43*	0	27	-13
NC(=O)[C@@H]1[C@@H]2C(=O)N(c3ccc(F)cc3)C(=O)[C@@H]2[C@H]2C=Cc3ccccc3N21	32	2	34*	32	20	-7
N#CC(c1nc2ccccc2nc1OCCO)S(=O)(=O)c1ccccc1 (stereo not given)	-2	-8	0	-20	3	-38*
COC(=O)CCC(=O)OC1(C)C(=O)C2=CN(CC3CC3)C(c3ccc(OC)cc3)=CC2=C(Br)C1=O (stereo not given)	35	9	33*	20	21	-18
COc1ccccc1N(CC(=O)NC1CCCCC1)C(=O)c1csnn1	0	5	2	-13	6	2
Cc1ccc(S(=O)(=O)N/N=C/c2cc(Br)c(C)o2)cc1	11	17*	10	-22	12	0
CC(=O)OCC1=C(C(=O)O)N2C(=O)C(NC(=O)CCn3nc(C)c(Cl)c3C)C2SC1 (stereo not given)	6	-3	6	-7	-4	-3
CCn1c(C)c(C2=CCN(S(=O)(=O)c3ccccc3)CC2)c2ccccc21	-1	-3	20	-3	32*	1
COc1ccc(Oc2cc(C)c3cccc(C)c3n2)cc1	6	-8	15	-20	-4	0
O=C(Cn1cnc2scc(-c3cccc([N+](=O)[O-])c3)c2c1=O)NCc1ccco1	12	1	4	66*	2	-2
CC1=NN(c2ccc(C(=O)O)c(N)c2)C(=O)C1	20	-7	21	-17	-2	-39*
COCCn1nnnc1CN(Cc1cc2cc(OC)c(OC)cc2[nH]c1=O)C1CCCC1	41*	-7	34*	7	23	-3
CN1/C(=C\C=C2/SC(=S)NC2=O)C(C)(C)c2ccccc21	-13	i	37*	-155	-101	22
CCN(CC)CCCNc1cc(C(F)(F)F)c(C#N)c2nc3ccccc3n12	42*	-19	38*	·	20	-9
CSc1sccc1/C=C(/C#N)C(=O)c1ccco1	0	3	-1	·	-2	-27*
